Screening data as filed in PubChem BioAssay.
HPGD inh = blocks human HPGD enzyme activity | P15428 | purified HPGD, NADH fluorescence kinetic, PGE2 substrate | Potency, µM, hits mostly inhibitors | 150,000 compounds, 4.3% hits
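NADH formation kinetics: reaction with 30 uM PGE2 and 1 mM NAD+ (final), 20 nM enzyme, Tris-HCl pH 8 with Tween 20, after 15 min compound preincubation at room temperature. Fluorescence change, last versus first of five reads.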
IMPase inh = IMPase inhibition in cells; P97697; AID 901; 120,000 tested, under 10 active; inhibition (IP1 accumulation), % at 46.1 µM; CHO-M1 cells, IP1 accumulation, HTRF TR-FRET ratio; active = well fitted curve in the direction sought with a large enough effect in the signal ratio, not every such curve was filed as active; inconclusive = small, poorly fitted or top-dose-only effect, or a change in a side signal; inactive = no such curve, though single readings can be large or run the other way; the % refers to the signal ratio;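 also: cells stimulated with carbachol in lithium chloride buffer; higher means more IMPase inhibition seen as more IP1 and lower FRET ratio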
Target sequence (P97697 whole entry, looked up): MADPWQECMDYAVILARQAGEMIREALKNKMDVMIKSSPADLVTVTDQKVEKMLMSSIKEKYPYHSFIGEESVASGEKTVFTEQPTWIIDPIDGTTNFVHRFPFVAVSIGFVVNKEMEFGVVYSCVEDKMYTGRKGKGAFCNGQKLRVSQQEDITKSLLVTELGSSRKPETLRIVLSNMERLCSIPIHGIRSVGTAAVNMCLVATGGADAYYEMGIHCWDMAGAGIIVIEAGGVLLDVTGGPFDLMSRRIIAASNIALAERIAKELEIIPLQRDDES
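Measured: the HTRF emission ratio (665/620 nm) plus the 620 nm donor channel, each fitted to the Hill equation to give AC50. Cells were CHO-M1 given compounds up to 46 uM and a 30 min carbachol stimulation at 37C.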
ALDH1A1 inh = blocks purified human ALDH1A1 activity; 220,000 compounds, 7.3% hits; Purified ALDH1A1, NADH fluorescence, propionaldehyde substrate; P00352; Potency, µM (titrated, usually from 75.3 µM), actives largely listed as inhibitors
Target sequence (P00352 whole entry, looked up): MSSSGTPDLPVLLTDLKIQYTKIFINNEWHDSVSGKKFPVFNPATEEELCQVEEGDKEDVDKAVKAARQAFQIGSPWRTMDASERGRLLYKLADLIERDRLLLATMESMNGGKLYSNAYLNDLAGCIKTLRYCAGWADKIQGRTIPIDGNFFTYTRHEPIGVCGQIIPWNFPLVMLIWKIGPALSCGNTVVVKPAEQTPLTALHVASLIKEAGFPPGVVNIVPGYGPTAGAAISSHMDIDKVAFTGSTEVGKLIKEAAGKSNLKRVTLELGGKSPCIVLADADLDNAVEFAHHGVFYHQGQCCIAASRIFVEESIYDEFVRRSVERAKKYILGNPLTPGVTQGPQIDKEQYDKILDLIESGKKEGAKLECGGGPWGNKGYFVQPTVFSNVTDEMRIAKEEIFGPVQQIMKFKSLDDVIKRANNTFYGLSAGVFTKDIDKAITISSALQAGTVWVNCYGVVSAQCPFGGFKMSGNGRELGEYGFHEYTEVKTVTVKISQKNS
Large screens that a line does not name were inactive. Shown are actives, neighbours in structure and some others; about 9% of the full set was active somewhere. Unless noted, calls follow the shape of the dose curve; as a rule, active = well fitted inhibition curve with a large enough effect (not every such curve was filed as active); inconclusive = small, poorly fitted or top-dose-only effect, or another doubt; inactive = no such curve, though single readings can be large or run the other way.

C=CCSc1nnc(-c2sc(-c3ccccc3)nc2C)n1C	HPGD inh inconclusive, ALDH1A1 inh inconclusive
COc1ccc(C(=O)N2CCC3(CCN(Cc4ccc(C#N)cc4)CC3)CC2)cc1	none (no result: IMPase inh)
Cc1cccc(NC(=S)NCCO)c1C	none (no result: IMPase inh)
COC(=O)c1ccc(-c2ccc(C(c3c(C)[nH][nH]c3=O)c3c(C)[nH][nH]c3=O)o2)cc1	ALDH1A1 inh 3.5µM (no result: HPGD inh, IMPase inh)
Cc1nc2c(C)cccc2cc1C(=O)N/N=C/c1ccc(N(C)C)cc1	IMPase inh inconclusive, ALDH1A1 inh 11.2µM
COc1ccccc1NC(=O)c1c(NC(=O)CCC(=O)O)sc2c1CCCCC2	ALDH1A1 inh 22.4µM (no result: HPGD inh, IMPase inh)
O=C(O)/C=C/C(=O)Nc1ccc(NC(=O)c2ccccc2)c(Cl)c1	ALDH1A1 inh 2.24µM (no result: HPGD inh, IMPase inh)
Cc1c(NC(=O)c2ccc(OC(C)C)cc2)cccc1-c1nc2ncccc2o1	none (no result: HPGD inh, ALDH1A1 inh)
COC[C@H]1OC=C[C@@H](OC)[C@@H]1OC	none (no result: IMPase inh)
C[C@@H]1CC2(OC[C@]3(C)O[C@H]23)O[C@H]2C[C@@]3(C)[C@@H]4CC[C@H]5C(C)(C)C(O[C@@H]6OC[C@@H](O)[C@H](O)[C@H]6O)CC[C@@]56C[C@@]46CC[C@]3(C)[C@@H]12 (stereo partly drawn)	none (no result: IMPase inh)
Cn1c(N/N=C/c2c[nH]c3ccccc23)nc2ccccc21	HPGD inh inconclusive, ALDH1A1 inh 16µM
CC(Oc1ccc(Cl)cc1Cl)C(=O)N/N=C1\CCCc2ccccc21 (stereo not drawn)	none
O=C(CSc1nnnn1C1CCCC1)NCc1ccccc1	ALDH1A1 inh inconclusive
c1cnn(-c2nc(N3CCOCC3)nc(N3CCOCC3)n2)c1	none (no result: HPGD inh)
CC1(C)CC(=O)C2=C(C1)NC(SCC(N)=O)=C(C#N)C21CCCCC1	ALDH1A1 inh inconclusive
CC(C)/C=C1\CC/C(=C\c2ccc(N(C)C)cc2)C1=O	none
O=C(NNC(=O)c1ccccc1C(=O)O)c1ccc(O)cc1	none (no result: HPGD inh, IMPase inh)
COc1ccc(NC(=O)CN2CCC(C(N)=O)(N3CCCCC3)CC2)cc1	none
Cn1nnnc1SCC(=O)Nc1c(Cl)cccc1Cl	HPGD inh 22µM
CC(=O)c1cccc(NS(=O)(=O)c2cccc(C(=O)O)c2)c1	none (no result: IMPase inh)
CC1CCN(C(=O)c2ccc(SCc3ccccc3F)c([N+](=O)[O-])c2)CC1	HPGD inh 25µM, ALDH1A1 inh inconclusive
Cc1ccc2nc(NC(=O)CSCc3ccccc3)sc2c1	none
CC(=O)Nc1nc(Cn2nnc(-c3ccc4c(c3)OCO4)n2)nc(N(C)C)n1	none (no result: HPGD inh, IMPase inh)
CCCOc1ccc(-c2nc(N3CCCCC3)c3ccccc3n2)cc1	none (no result: HPGD inh, ALDH1A1 inh)
CCCN1C(=O)/C(=N\OCC(=O)Nc2ccc(C(C)C)cc2)c2ccccc21	ALDH1A1 inh 0.5µM (no result: IMPase inh)
CCN(Cc1ccccc1)c1ccc(/C=N/NS(=O)(=O)c2cccc([N+](=O)[O-])c2)cc1	ALDH1A1 inh 6.31µM (no result: IMPase inh)
Cc1c(CNC2CCCC2)c(C(=O)O)c(C)n1Cc1ccccc1	none (no result: IMPase inh)
Cc1nccn1CC(O)COc1ccccc1 (stereo not drawn)	none
O=C(CSc1nc2ccccc2c(=O)n1-c1ccccc1)N/N=C/C=C/c1ccccc1[N+](=O)[O-]	ALDH1A1 inh 2.82µM (no result: HPGD inh, IMPase inh)
O=C(/C=C/c1ccccc1Cl)N(Cc1ccc(Cl)cc1)C1CCS(=O)(=O)C1 (stereo not drawn)	none (no result: IMPase inh)
COc1ccc(C2Sc3nncn3N2Cc2ccc(C#N)cc2)cc1 (stereo not drawn)	ALDH1A1 inh 10µM
CC(/C=C/c1ccco1)=N/NC(=O)CNc1ccccc1C	none (no result: HPGD inh, IMPase inh)
Cc1c(C(=O)C(=O)NCC2CCCO2)c2ccccc2n1C (stereo not drawn)	none (no result: HPGD inh, IMPase inh)
Cc1ccc(-n2[nH]c(C)c(C=Nc3ccc(S(=O)(=O)Nc4nccs4)cc3)c2=O)cc1	HPGD inh inconclusive (no result: IMPase inh)
CC1=CC(C)(C)NC(=S)N1c1ccc(C)cc1	none
Clc1ccccc1CSc1ncn(-c2ccccc2)n1	HPGD inh 18µM
CC(C)C(C)(C#N)NC(=O)CSc1nc2scc(-c3ccco3)c2c(=O)n1-c1ccccc1 (stereo not drawn)	ALDH1A1 inh 11µM
COC(=O)c1c(N2C(=O)CC(Sc3ccccc3C(=O)O)C2=O)sc(C)c1C (stereo not drawn)	none (no result: HPGD inh, IMPase inh)
CCOC(=O)C1(CCCc2ccccc2)CCN(C(=O)C2=C(C)OCCO2)CC1	ALDH1A1 inh 3.16µM (no result: HPGD inh, IMPase inh)
CCOC(=O)CNC(=O)CSc1nc2c(C)cccc2cc1CC	none (no result: HPGD inh, IMPase inh)
CCN(CC)S(=O)(=O)c1ccc(N2CCOCC2)c(NC(=O)CC23CC4CC(CC(Br)(C4)C2)C3)c1	none (no result: IMPase inh)
CCCN1C(=O)/C(=C\C=C2/C=CN(CC)c3ccccc32)SC1=S	ALDH1A1 inh 5µM
CC1=C(C(=O)OCC2CCCO2)C(c2ccc(Cl)cc2)NC(=O)N1 (stereo not drawn)	none (no result: HPGD inh, IMPase inh)
COc1ccc(C(CNC(=O)c2cccc(Br)c2)N2CCCC2)cc1 (stereo not drawn)	none
CCCn1nnc(NC(=S)NC(=O)CC)n1	ALDH1A1 inh inconclusive
CNC(=O)CN1C(=O)NC2(CCc3ccccc3C2)C1=O (stereo not drawn)	none (no result: HPGD inh, IMPase inh)
Cn1c(SCc2cc(=O)n3cc(Br)ccc3n2)nnc1C1COc2ccccc2O1 (stereo not drawn)	HPGD inh inconclusive, ALDH1A1 inh inconclusive
CCN(CC(=O)Nc1ccc(N2CCOCC2)cc1)Cc1nc2ccccc2c(=O)[nH]1	ALDH1A1 inh 22µM
CCN(CC)S(=O)(=O)c1ccc(NC(=O)[C@@H](NC(=O)c2cc(OC)cc(OC)c2)C(C)C)cc1	none (no result: HPGD inh, IMPase inh)
CCn1c(C)cc(/C=C2/NC(=O)N(Cc3ccccc3F)C2=O)c1C	HPGD inh inconclusive, ALDH1A1 inh 1.78µM (no result: IMPase inh)
CC(=O)NCCNc1cc(-c2ccccc2C)ncn1	none (no result: HPGD inh, IMPase inh)
O=C(Oc1ccc(N(Cc2cccs2)C2=NS(=O)(=O)c3ccccc32)cc1)c1ccccc1	ALDH1A1 inh inconclusive
Cc1c(C(=O)N2CCc3ccccc32)cnn1C	none (no result: IMPase inh)
NC(=O)c1c(NC(=O)CN2CCCC2)sc2c1CCCC2	HPGD inh inconclusive, ALDH1A1 inh 18µM
CCC(C)(C)C1CCC(=NNC(=O)c2ccoc2C)CC1 (stereo not drawn)	ALDH1A1 inh 25µM
Cc1ccc(N(C(=O)CCC(=O)Nc2cc(C)on2)C(C(=O)NC2CCCC2)c2ccccc2)cc1 (stereo not drawn)	none (no result: HPGD inh, IMPase inh)
COc1cccc(N2CN(CCc3ccccc3)CNC2=S)c1	none (no result: HPGD inh, IMPase inh)
CC(Sc1nc2c(cc1C#N)CCCCC2)C(=O)O (stereo not drawn)	none (no result: HPGD inh, IMPase inh)
CC(C)=C1C(=O)NN(c2ccc(F)c(Cl)c2)C1=O	HPGD inh 8.9µM
CO	none (no result: IMPase inh)
Cc1cc(C(=O)N2CCN(c3ccc([N+](=O)[O-])cc3)CC2)no1	none (no result: IMPase inh)
Cc1ccccc1NC(=O)c1c(NC(=O)C(C)Oc2cccc(Cl)c2)sc2c1CCCC2 (stereo not drawn)	none (no result: HPGD inh, ALDH1A1 inh)
Cc1cc(C)cc(C(=O)N2CC(C)OC(C)C2)c1 (stereo not drawn)	ALDH1A1 inh inconclusive
COc1cccc(CCc2nnc(CCC(=O)NC(C)c3c(C)nn(C)c3C)o2)c1 (stereo not drawn)	none (no result: HPGD inh, IMPase inh)
Cc1cc(CCCCCCCCc2cc(C)cc(=O)o2)oc(=O)c1	none (no result: IMPase inh)
Cc1cc(/C=C2\SC(=Nc3ccc(F)cc3)NC2=O)c(C)n1-c1ccc(S(N)(=O)=O)cc1	ALDH1A1 inh inconclusive
CCC1Oc2ccc(C)cc2N(CC(=O)N(Cc2cccnc2)Cc2ccc(C)o2)C1=O (stereo not drawn)	HPGD inh 28µM, ALDH1A1 inh 3.2µM
O=C(/C=C\c1ccc(-c2ccccc2)o1)c1ccccc1	HPGD inh inconclusive, ALDH1A1 inh 4µM
O=C(c1ccco1)N1CCN(C(c2ccccc2Cl)c2nnnn2Cc2ccco2)CC1 (stereo not drawn)	ALDH1A1 inh 11µM
Oc1ccc(C=Nc2ccc3ncccc3c2)c(O)c1	HPGD inh inconclusive, ALDH1A1 inh 28.2µM
O=C(/C=C/c1ccccc1)N1CCN(Cc2nc3ccccc3c(=O)[nH]2)CC1	HPGD inh 31.6µM, ALDH1A1 inh inconclusive
Cc1c(C(=O)OC(C)C)nnn1-c1nonc1N	ALDH1A1 inh inconclusive
